In PubChem BioAssay (NCI):
Values joined by “and” are separate entries in the source; they are usually repeats but may differ in a detail not shown here. Equal values may be shown once. About 83,000 compounds went through this panel and 20% of them were active in at least one assay; those are over-represented in the sample as a whole.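 96-well plates, one dose, 48 hours. Percent growth reported; active if below 10.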 Values without a mark were called inactive. Active and inactive are the calls of the source.

Legend:
Assay in all cases: NCI-60 one-dose screen, 48 h (100 = growth as untreated, 0 = no growth, -100 = all killed)
RPMI-8226 leukemia = tested on: RPMI-8226 leukemia
OVCAR-8 ovarian = settings: 10 µM
OVCAR-5 ovarian = tested on: OVCAR-5 ovarian
OVCAR-4 ovarian = tested on: OVCAR-4 ovarian
SK-OV-3 ovarian = tested on: SK-OV-3 ovarian
IGROV1 ovarian = settings: 10 µM
OVCAR-3 ovarian = tested on: OVCAR-3 ovarian
HS 578T breast = tested on: HS 578T breast
NCI/ADR-RES ovarian = tested on: NCI/ADR-RES ovarian
T-47D breast = tested on: T-47D breast

Compound: Cn1ncc2cc3c(Nc4ccc(Cl)cc4)cccc3nc21
- growth (RPMI-8226 leukemia; 10 µM): 79%
- growth (OVCAR-8 ovarian): 89.8%
- growth (OVCAR-5 ovarian; 10 µM): 109%
- growth (OVCAR-4 ovarian; 10 µM): 88.2%
- growth (SK-OV-3 ovarian; 10 µM): 94.7%
- growth (IGROV1 ovarian): 95.8%
- growth (OVCAR-3 ovarian; 10 µM): 94.1%
- growth (HS 578T breast; 10 µM): 89%
- growth (NCI/ADR-RES ovarian; 10 µM): 89.1%
- growth (T-47D breast; 10 µM): 77.2%

Compound: S=P(N1CC1)(N1CC1)N1CC1
- growth (RPMI-8226 leukemia; 10 µM): 99.2% and 136%
- growth (RPMI-8226 leukemia; 100 µM): 51.4%
- growth (OVCAR-8 ovarian): 110% and 80.7%
- growth (OVCAR-5 ovarian; 10 µM): 108% and 77.1%
- growth (OVCAR-5 ovarian; 100 µM): 64.7%
- growth (OVCAR-4 ovarian; 10 µM): 116% and 90.4%
- growth (OVCAR-4 ovarian; 100 µM): 87.9%
- growth (SK-OV-3 ovarian; 10 µM): 110% and 108%
- growth (SK-OV-3 ovarian; 100 µM): 67.2%
- growth (OVCAR-3 ovarian; 10 µM): 118% and 106%
- growth (OVCAR-3 ovarian; 100 µM): 69.8%
- growth (HS 578T breast; 10 µM): 113% and 126%
- growth (HS 578T breast; 100 µM): 66%
- growth (NCI/ADR-RES ovarian; 10 µM): 107% and 88.6%
- growth (NCI/ADR-RES ovarian; 100 µM): 40.3%
- growth (T-47D breast; 10 µM): 103% and 98.1%
- growth (T-47D breast; 100 µM): 53.7%

Compound: CN(C)c1ccc(/C=C/c2ccnc3ccccc23)cc1N
- growth (RPMI-8226 leukemia; 10 µM): 37.4%
- growth (OVCAR-8 ovarian): 75.3%
- growth (OVCAR-5 ovarian; 10 µM): 91.8%
- growth (OVCAR-4 ovarian; 10 µM): 58.2%
- growth (SK-OV-3 ovarian; 10 µM): 72%
- growth (OVCAR-3 ovarian; 10 µM): 70.7%
- growth (HS 578T breast; 10 µM): 80.2%
- growth (NCI/ADR-RES ovarian; 10 µM): 68%
- growth (T-47D breast; 10 µM): 48.3%

Compound: COc1ccc2oc(-c3ccc(Cl)cc3)c(N3CCN(C)CC3)c2c1
- growth (RPMI-8226 leukemia; 10 µM): -10.3% (active)
- growth (OVCAR-8 ovarian): 31.8%
- growth (OVCAR-5 ovarian; 10 µM): 2.8% (active)
- growth (OVCAR-4 ovarian; 10 µM): 78.2%
- growth (SK-OV-3 ovarian; 10 µM): 55.1%
- growth (IGROV1 ovarian): -87.5% (active)
- growth (OVCAR-3 ovarian; 10 µM): 1.93% (active)
- growth (HS 578T breast; 10 µM): 28.3%
- growth (NCI/ADR-RES ovarian; 10 µM): -10.9% (active)
- growth (T-47D breast; 10 µM): 14.6%

Compound: O=[N+]([O-])c1cc(S(=O)(=O)Nc2ccccc2)ccc1Cl
- growth (RPMI-8226 leukemia; 10 µM): 88.4%
- growth (OVCAR-8 ovarian): 91.5%
- growth (OVCAR-5 ovarian; 10 µM): 101%
- growth (OVCAR-4 ovarian; 10 µM): 97%
- growth (SK-OV-3 ovarian; 10 µM): 96.3%
- growth (OVCAR-3 ovarian; 10 µM): 106%
- growth (HS 578T breast; 10 µM): 101%
- growth (NCI/ADR-RES ovarian; 10 µM): 99.6%
- growth (T-47D breast; 10 µM): 69.6%

Compound: CN(CC(=O)O)c1ccc(/C=C/c2ccnc3ccccc23)cc1
- growth (RPMI-8226 leukemia; 10 µM): 70.4%
- growth (OVCAR-8 ovarian): 80%
- growth (OVCAR-5 ovarian; 10 µM): 123%
- growth (OVCAR-4 ovarian; 10 µM): 86.2%
- growth (SK-OV-3 ovarian; 10 µM): 91.3%
- growth (OVCAR-3 ovarian; 10 µM): 90.4%
- growth (HS 578T breast; 10 µM): 84.6%
- growth (NCI/ADR-RES ovarian; 10 µM): 89.3%
- growth (T-47D breast; 10 µM): 55.4%

Compound: CCC(C)(c1ccc(O)c(C)c1)c1ccc(O)c(C)c1
- growth (RPMI-8226 leukemia; 10 µM): 84.1%
- growth (OVCAR-8 ovarian): 103%
- growth (OVCAR-5 ovarian; 10 µM): 101%
- growth (OVCAR-4 ovarian; 10 µM): 91.9%
- growth (SK-OV-3 ovarian; 10 µM): 50.8%
- growth (OVCAR-3 ovarian; 10 µM): 102%
- growth (HS 578T breast; 10 µM): 95%
- growth (NCI/ADR-RES ovarian; 10 µM): 103%
- growth (T-47D breast; 10 µM): -5.53% (active)

Compound: Cc1cc(C)c(N2C(=O)CC(Sc3ccccc3N)C2=O)c(C)c1 (stereo not given)
- growth (RPMI-8226 leukemia; 10 µM): 66.3%
- growth (OVCAR-8 ovarian): 91.1%
- growth (OVCAR-5 ovarian; 10 µM): 118%
- growth (OVCAR-4 ovarian; 10 µM): 71.4%
- growth (SK-OV-3 ovarian; 10 µM): 71.6%
- growth (OVCAR-3 ovarian; 10 µM): 71.1%
- growth (HS 578T breast; 10 µM): 81%
- growth (NCI/ADR-RES ovarian; 10 µM): 75%
- growth (T-47D breast; 10 µM): 87.8%

Compound: Cn1c2nc3ccccc3c-2nc2ccccc21
- growth (RPMI-8226 leukemia; 10 µM): 94.9% and 96.8%
- growth (OVCAR-8 ovarian): 93% and 88.6%
- growth (OVCAR-5 ovarian; 10 µM): 103% and 86.9%
- growth (OVCAR-4 ovarian; 10 µM): 89.5% and 80.5%
- growth (SK-OV-3 ovarian; 10 µM): 91.2% and 90.8%
- growth (OVCAR-3 ovarian; 10 µM): 99.2% and 93.3%
- growth (HS 578T breast; 10 µM): 83.4% and 87.5%
- growth (NCI/ADR-RES ovarian; 10 µM): 99.3% and 93.6%
- growth (T-47D breast; 10 µM): 78.9% and 72%

Compound: O=C(O)c1ccccc1.[Ag]
- growth (RPMI-8226 leukemia; 10 µM): 96.9%
- growth (OVCAR-8 ovarian): 96.8%
- growth (OVCAR-5 ovarian; 10 µM): 102%
- growth (OVCAR-4 ovarian; 10 µM): 95%
- growth (SK-OV-3 ovarian; 10 µM): 109%
- growth (OVCAR-3 ovarian; 10 µM): 113%
- growth (HS 578T breast; 10 µM): 114%
- growth (NCI/ADR-RES ovarian; 10 µM): 93.2%
- growth (T-47D breast; 10 µM): 72.6%
